Laboratory results published in PubChem BioAssay.
Values without a mark were called inactive. How the calls were made is not given here.

target: Pantothenate synthetase (Mycobacterium tuberculosis (strain ATCC 25618 / H37Rv)) (UniProt P9WIL5); assay: Recombinant Mtb pantothenate synthetase (PanC) inhibitors, coupled enzyme, confirmatory (AID 375); details: coupled enzyme assay; at 10 µM, hits give high values;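 further: 0% = full reaction with vehicle and 100% = no enzyme background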
Sequence (P9WIL5 whole entry, looked up): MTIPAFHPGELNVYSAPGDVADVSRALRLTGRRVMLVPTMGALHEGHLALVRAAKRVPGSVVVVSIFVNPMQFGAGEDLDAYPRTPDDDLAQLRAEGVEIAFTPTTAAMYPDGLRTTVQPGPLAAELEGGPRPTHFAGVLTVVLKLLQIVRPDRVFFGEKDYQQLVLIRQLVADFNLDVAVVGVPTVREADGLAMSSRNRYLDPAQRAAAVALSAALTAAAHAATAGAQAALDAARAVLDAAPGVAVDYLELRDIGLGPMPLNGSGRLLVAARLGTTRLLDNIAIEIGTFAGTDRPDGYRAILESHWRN

SMILES | inhibition
COc1ccc(NC(=O)Cn2nnc(-c3ccccc3F)n2)cc1Cl | 0%
CC1c2nc3ccccc3n2C(CC(=O)NCc2ccccn2)C(=O)N1Cc1ccccc1 (stereo not given) | 0%
COc1ccccc1-n1c(C)nnc1SCC(=O)Nc1cccc(C(C)=O)c1 | 0%
Cc1nc(C)c(C(=O)Nc2ccc(C)c(F)c2)o1 | 5%
O=C(c1cccc(C(=O)N2CCN(c3ccccc3)CC2)c1)N1CCN(c2ccccc2)CC1 | 0%
Cc1c(C(=O)Nc2cnccn2)oc2ccccc12 | 1%
O=C(Cc1ccccc1)Nc1ccc(CN2CCOCC2)cc1 | 0%
CCOC(=O)C1=C(c2ccccc2)N2CCS(=O)(=O)N=C2S1 | 0%
CC(C)(C)n1nnnc1CN(Cc1ccco1)Cc1cc2cc3c(cc2[nH]c1=O)OCO3 | 0%
CS(=O)(=O)N(CC(=O)NCc1ccncc1)Cc1ccc(Cl)cc1 | 0%
COc1ccc(-c2nc3c(n2O)CCC/C3=N\O)cc1 | 0%
CCn1cc(C(=O)NCc2ccco2)c(=O)c2cc(F)c(N3CCN(C(=O)c4ccco4)CC3)cc21 | 0%
C/C=C/CSc1nc2c(c(=O)[nH]c(=O)n2C)n1Cc1ccc(C)cc1 | 4%
CCCC(=O)Nc1ncnc2c1ncn2[C@@H]1O[C@@H]2COP(=O)(O)O[C@H]2[C@H]1OC(=O)CCC | 0%
COc1ncnc2c1N=C1CC(C)(C)CC(N)=C1S2 | 0%
Cc1cc(NS(=O)(=O)c2ccc(Nc3nc(-c4sc(N)nc4C)cs3)cc2)no1 | 4%
CCC(C(=O)Nc1ccccc1C(=O)N1CCCC1)N1C(=O)c2ccccc2C1=O (stereo not given) | 6%
COc1ccc(N=C2C(=O)Nc3ccccc32)cc1 | 0%
CCOc1cccc(Oc2ccc(C(F)(F)F)cn2)c1 | 0%
CCOC(=O)c1sc(NC(=O)c2c(C)nn(Cc3ccccc3)c2C)cc1C | 0%

SMILES | inhibition
Cc1ccccc1OCc1nc2ccccc2c(=O)n1/N=C/c1ccco1 | 0%
CC(=O)NCC(=O)N(Cc1ccco1)C1(C(=O)NC2CCCCC2)CCCCC1 | 0%
O=C(Cn1c(-c2cncs2)nc2ccccc21)NC1CCCC1 | 0%
COc1ccc(NC(C)=O)cc1NC(=O)CN1CCN(c2ccccn2)CC1 | 0%
COc1cc(OC)nc(NC(=O)CSc2nc3ccccc3o2)n1 | 11%
COC(=O)C(O)(CC(=O)c1ccc(OC)cc1)C(F)(F)F (stereo not given) | 0%
Cc1[nH]c2ccccc2c(=O)c1CN1CCCCC1 | 0%
CCCCC(=O)Nc1c(O)c2ccccc2[nH]c1=O | 0%
CN(c1ccccc1)S(=O)(=O)c1ccc(C(=O)OCC(=O)N2CCOCC2)cc1 | 7%
CCCCC(CC)C(=O)Nc1ccc(Cl)cn1 (stereo not given) | 8%
Cc1ccccc1NC(=O)C1CCCN(S(=O)(=O)c2cccc3cccnc23)C1 (stereo not given) | 0%
Nc1nnc(C(=O)c2ccccc2N)s1 | 0%
Brc1ccc2[nH]c3nc(SCCN4CCOCC4)nnc3c2c1 | 0%
CCc1nnc(NC(=O)c2ccc(-c3cccc(C(F)(F)F)c3)o2)s1 | 0%
Cc1ccc(-c2[nH]nc3c2C(c2ccoc2)C(C#N)=C(N)O3)cc1C (stereo not given) | 0%
Cn1c(=O)c2c(-c3ccncc3)c3c(nc2n(C)c1=O)-c1ccccc1C3=O | 0%
O=C(NC1CCCC1)c1cc(-c2cccs2)on1 | 6%
CCCCc1ccc(NC(=O)N[C@H](C(=O)O)C(C)C)cc1 | 1%
O=C(Nc1ccc2c(c1)OCO2)C(c1ccc(Cl)cc1)N1CCN(C(=O)c2ccco2)CC1 (stereo not given) | 0%
O=C(NC(C(=O)c1ccccc1)n1ccc(=O)[nH]c1=O)c1ccccc1 (stereo not given) | 0%
